Test results: PubChem BioAssay (Tox21)
Inconclusive results are not listed. Entries that show only a call come without a potency. Activity calls are given as the source filed them. Unless noted, calls follow the shape of the dose curve; as a rule, active = well fitted curve in the direction sought with a large enough effect in the repeat runs; inconclusive = weak or mixed curves; inactive = no such curve, though single readings can be large; an effect the other way counts as inactive or inconclusive.

Experiments:
[1] = A CellTox Green Cytotoxicity Assay to monitor cytotoxicity in HEK293 cells - 32 hour (AID 1224881); also: nearly all actives have a fitted effect of over 40% in size
How it was run: (§1)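 HEK293 cells, 600/well, were preincubated 5 hours and then exposed to compounds at 37 C for up to 40 hours. A cell-impermeant cyanine dye staining dead-cell DNA was read by fluorescence at 0, 8, 16, 24, 32 and 40 h time points.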

[2] = A CellTox Green Cytotoxicity Assay to monitor cytotoxicity in HepG2 cells - 0 hour (AID 1224882); also: nearly all actives have a fitted effect of over 35% in size
How it was run: (§2)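 HepG2 cells, 600/well, preincubated 5 h with CellTox Green dye, then exposed to Tox21 compounds in DMSO at 37 C for up to 40 h. Dead-cell DNA fluorescence read at the indicated time point.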

[3] = A CellTox Green Cytotoxicity Assay to monitor cytotoxicity in HepG2 cells - 32 hour (AID 1224883); also: nearly all actives have a fitted effect of over 50% in size; also: potency is read from the fitted curve at half-maximal effect
How it was run: as §2

[4] = A CellTox Green Cytotoxicity Assay to monitor cytotoxicity in HEK293 cells - 8 hour (AID 1224884); also: nearly all actives have a fitted effect of over 35% in size
How it was run: as §1

[5] = qHTS RealTime-Glo MT Cell Viability Assay in HepG2 cells - 16 hour (AID 1224885); also: nearly all actives have a fitted effect of over 50% in size
How it was run: (§3)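 Compound treatment began 5 h after plating HepG2 cells (600/well) with NanoLuc luciferase and prosubstrate. Plates stayed at 37 C for 40 h; luminescence was captured at six time points, 0 h through 40 h.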

[6] = qHTS RealTime-Glo MT Cell Viability Assay in HEK293 cells - 24 hour (AID 1224886); also: top concentration of the series differs between compounds; nearly all actives have a fitted effect of over 50% in size
How it was run: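 Quantitative high-throughput screen of the Tox21 10K library in HEK293: cells and RealTime-Glo reagents plated together, compound added at 5 h, luminescence monitored through 40 h at 37 C.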

[7] = qHTS RealTime-Glo MT Cell Viability Assay in HEK293 cells - 8 hour (AID 1224887); also: top concentration of the series differs between compounds; nearly all actives have a fitted effect of over 50% in size
How it was run: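 600 cells/well were plated with the nonlytic NanoLuc/prosubstrate reagent, pre-incubated 5 h, then given 23 nL of compound in DMSO. Incubation at 37 C for 40 h, with luminescence from viable-cell-reduced substrate read repeatedly from 0 h.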

[8] = A CellTox Green Cytotoxicity Assay to monitor cytotoxicity in HEK293 cells - 16 hour (AID 1224888); also: nearly all actives have a fitted effect of over 35% in size
How it was run: as §1

[9] = A CellTox Green Cytotoxicity Assay to monitor cytotoxicity in HepG2 cells - 8 hour (AID 1224890); also: nearly all actives have a fitted effect of over 45% in size
How it was run: as §2

[10] = qHTS assay to identify small molecule antagonists of the estrogen receptor alpha (ER-alpha) signaling pathway using the BG1 cell line in the presence of 0.1 nM 17-beta-estradiol - cell viability counter screen (AID 1259241); also: nearly all actives have a fitted effect of over 40% in size
How it was run: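 VM7Luc4E2 cells (endogenous full-length ER-alpha, 4xERE-luciferase), cultured 5 days in charcoal-stripped serum, exposed to compounds with 0.1 nM 17beta-estradiol (final) for 22 hr at 37C. Viability read in same wells as live-cell protease fluorescence after 30 min.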

[11] = qHTS assay to identify small molecule antagonists of the androgen receptor (AR) signaling pathway using the MDA cell line in the presence of 0.5 nM R1881 - cell viability counter screen (AID 1259242); also: nearly all actives have a fitted effect of over 45% in size
How it was run: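 MDA-kb2 cells (MMTV-luciferase, AR/GR responsive) were treated with compounds plus 0.5 nM R1881 (final) for 16 hr at 37C, 0% CO2. Viability was then read in the same wells as live-cell protease fluorescence (CellTiter-Fluor, 30 min).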

[12] = target: Estrogen receptor (Homo sapiens) (UniProt P03372); assay: qHTS assay to identify small molecule antagonists of the estrogen receptor alpha (ER-alpha) signaling pathway using the BG1 cell line in the presence of 0.1 nM 17-beta-estradiol (AID 1259244); also: nearly all actives have a fitted effect of over 50% in size
How it was run: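 VM7Luc4E2 cells (endogenous full-length ER-alpha, 4×ERE-luciferase), kept 5 days in phenol red-free, charcoal-stripped FBS medium; 4,000 cells/well. Compounds added with 0.1 nM (final) 17beta-estradiol, 22 hr at 37C; luminescence read with ONE-Glo after 30 min.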

[13] = qHTS assay to identify small molecule HDAC inhibitors (AID 1259364); also: top concentration of the series differs between compounds; nearly all actives have a fitted effect of over 45% in size
How it was run: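 Wild-type HCT-116 cells, plated overnight at 37 C, exposed to compounds 2 hr at 37 C; luminogenic HDAC-Glo substrate then added 30 min at room temperature. Luminescence reports relative endogenous class I/II HDAC activity.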

[14] = qHTS assay to identify small molecule HDAC inhibitors - cell viability counter screen (AID 1259365)
How it was run: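 Wild-type HCT-116 cells, 1,500/well, cultured overnight, then compound-treated 2 h at 37 C. Viability measured as ATP luminescence with CellTiter-Glo after 30 min at room temperature.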

[15] = qHTS assay to identify small molecule agonists of the sonic hedgehog signaling (Shh) pathway - cell viability counter screen (AID 1259366); also: nearly all actives have a fitted effect of over 50% in size
How it was run: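 NIH/3T3-derived Gli1-Luc reporter cells, 2,000 per well, received compound after 4 h and were treated about 23 h at 37C. Viability measured in the same wells by CellTiter-Fluor fluorescence after 1 h.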

[16] = qHTS assay to identify small molecule antagonists of the sonic hedgehog signaling (Shh) pathway - cell viability counter screen (AID 1259367); also: nearly all actives have a fitted effect of over 55% in size
How it was run: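 Seed 3T3 Gli1-Luc cells at 2,000 per well; incubate 4 hr; add compound in DMSO, then conditioned medium; incubate at 37C with 5% CO2; add CellTiter-Fluor after 23 hr; read fluorescence 1 hr later.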

[17] = qHTS assay to identify small molecule agonists of the sonic hedgehog signaling (Shh) pathway (AID 1259368; calls by dose curve;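 also: NIH/3T3-derived 3T3Gli1-Luc cells carrying a stable Gli1-driven firefly luciferase reporter; series mostly up to about 92 µM; nearly all actives have a fitted effect of over 15% in size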)
How it was run: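 NIH/3T3-derived 3T3Gli1-Luc cells with stably integrated Gli1-driven firefly luciferase, 2,000 cells/well, compounds added after 4 hr. Incubated 24 hr at 37C, 5% CO2; luminescence read after 30 min with luciferase reagent at room temperature.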

[18] = qHTS RealTime-Glo MT Cell Viability Assay in HepG2 cells - 0 hour (AID 1224889); also: nearly all actives have a fitted effect of over 50% in size
How it was run: as §3

[19] = target: Androgen receptor (Homo sapiens) (UniProt P10275); assay: qHTS assay to identify small molecule antagonists of the androgen receptor (AR) signaling pathway using the MDA cell line in the presence of 0.5 nM R1881 (AID 1259243); also: nearly all actives have a fitted effect of over 50% in size
How it was run: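 MDA-kb2 cells (MMTV-luciferase, responsive to AR and GR) at 3,000/well, rested 5 h at 37C, 0% CO2, then given compounds plus 0.5 nM R1881 (final) for 16 hr. Luciferase read with ONE-Glo after 30 min at room temperature.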

[20] = qHTS assay to identify small molecule phospholipidosis (PLD) inducers (AID 1259344; active = well fitted curve in the direction sought with a large enough effect; an effect the other way counts as inactive or inconclusive)
How it was run: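 Quantitative HTS in HepG2: compound plus LipidTOX Red dye for 24 h, paraformaldehyde fixation with Hoechst 33342, widefield high-content imaging; amiodarone as positive and DMSO as negative control.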

Chain of Estrogen receptor (Homo sapiens) (P03372 whole entry, looked up): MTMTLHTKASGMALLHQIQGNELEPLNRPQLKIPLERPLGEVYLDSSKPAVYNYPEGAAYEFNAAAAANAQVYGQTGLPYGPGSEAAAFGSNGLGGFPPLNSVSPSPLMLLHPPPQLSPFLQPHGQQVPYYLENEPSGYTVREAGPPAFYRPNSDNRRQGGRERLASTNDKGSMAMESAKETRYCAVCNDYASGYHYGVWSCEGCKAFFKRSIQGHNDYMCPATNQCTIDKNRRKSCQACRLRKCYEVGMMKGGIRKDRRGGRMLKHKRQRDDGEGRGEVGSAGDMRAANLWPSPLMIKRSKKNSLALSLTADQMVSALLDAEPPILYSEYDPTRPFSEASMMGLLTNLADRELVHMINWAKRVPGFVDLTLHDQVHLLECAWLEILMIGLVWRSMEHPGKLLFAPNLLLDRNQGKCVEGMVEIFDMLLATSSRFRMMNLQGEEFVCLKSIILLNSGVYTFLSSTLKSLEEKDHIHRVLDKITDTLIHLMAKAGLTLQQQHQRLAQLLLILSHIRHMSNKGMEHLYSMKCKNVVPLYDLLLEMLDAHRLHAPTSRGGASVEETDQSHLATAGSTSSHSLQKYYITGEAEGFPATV
Chain of Androgen receptor (Homo sapiens) (P10275 whole entry, looked up): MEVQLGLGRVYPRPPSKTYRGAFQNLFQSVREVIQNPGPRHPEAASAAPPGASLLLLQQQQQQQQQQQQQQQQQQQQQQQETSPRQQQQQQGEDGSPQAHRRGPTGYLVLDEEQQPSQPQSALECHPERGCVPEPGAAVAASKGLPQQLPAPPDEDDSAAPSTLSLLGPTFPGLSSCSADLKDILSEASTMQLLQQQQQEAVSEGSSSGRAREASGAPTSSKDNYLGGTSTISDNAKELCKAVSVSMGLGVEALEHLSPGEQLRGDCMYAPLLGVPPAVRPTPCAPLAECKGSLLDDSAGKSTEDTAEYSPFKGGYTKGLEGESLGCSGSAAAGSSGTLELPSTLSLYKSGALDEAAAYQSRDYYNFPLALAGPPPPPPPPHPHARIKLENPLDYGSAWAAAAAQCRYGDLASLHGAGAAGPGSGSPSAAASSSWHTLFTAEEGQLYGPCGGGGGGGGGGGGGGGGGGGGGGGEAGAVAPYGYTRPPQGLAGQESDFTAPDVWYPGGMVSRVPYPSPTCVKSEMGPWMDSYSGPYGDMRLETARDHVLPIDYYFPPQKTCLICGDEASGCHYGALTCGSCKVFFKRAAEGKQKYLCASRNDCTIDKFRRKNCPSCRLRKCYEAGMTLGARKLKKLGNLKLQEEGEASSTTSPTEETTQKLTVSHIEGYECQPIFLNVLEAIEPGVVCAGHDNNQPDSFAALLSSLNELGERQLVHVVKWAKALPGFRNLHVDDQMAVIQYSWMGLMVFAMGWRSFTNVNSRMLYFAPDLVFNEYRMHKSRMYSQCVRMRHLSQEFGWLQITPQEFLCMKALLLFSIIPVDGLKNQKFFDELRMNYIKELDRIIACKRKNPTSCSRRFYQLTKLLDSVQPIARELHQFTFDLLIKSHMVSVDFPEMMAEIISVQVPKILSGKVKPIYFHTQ

| Compound | Potency [1] | Potency [2] | Potency [3] | Potency [4] | Potency [5] | Potency [6] | Potency [7] | Potency [8] | Potency [9] | Potency [10] | Potency [11] | Potency [12] | Potency [13] | Potency [14] | Potency [15] | Potency [16] | outcome [17] | Potency [18] | Potency [19] | Potency [20] |
| --- | --- | --- | --- | --- | --- | --- | --- | --- | --- | --- | --- | --- | --- | --- | --- | --- | --- | --- | --- | --- |
| OC[C@H]1O[C@@H](OCCc2ccc(O)cc2)[C@H](O)[C@@H](O)[C@@H]1O | inactive | inactive | inactive | inactive | inactive | inactive | inactive | inactive | inactive | inactive | inactive | inactive | inactive | inactive | inactive | inactive | inactive | – | – | – |
| CN(C)CCN(Cc1ccc(Cl)cc1)c1ccccn1 | inactive | inactive | inactive | inactive | inactive | inactive | inactive | inactive | inactive | – | inactive | – | inactive | inactive | – | inactive | inactive | inactive | – | – |
| Cc1ccccc1S(=O)(=O)O | inactive | inactive | inactive | inactive | inactive | inactive | inactive | inactive | inactive | – | inactive | – | inactive | – | inactive | inactive | inactive | – | – | – |
| c1ccc(CNCCNCc2ccccc2)cc1 | inactive | inactive | inactive | inactive | inactive | inactive | inactive | inactive | inactive | inactive | inactive | inactive | – | inactive | inactive | inactive | inactive | – | – | – |
| O=C(O)CC(=O)C(=O)O | inactive | inactive | inactive | inactive | inactive | inactive | inactive | inactive | inactive | inactive | – | – | – | inactive | inactive | – | inactive | – | – | – |
| NCC(=O)CCC(=O)O | inactive | inactive | inactive | inactive | inactive | inactive | inactive | inactive | inactive | inactive | – | inactive | inactive | inactive | inactive | inactive | inactive | – | – | – |
| CN(C)CCOC(c1ccccc1)c1ccc(Br)cc1 (stereo not drawn) | inactive | inactive | 23.9 µM (active) | inactive | inactive | inactive | inactive | inactive | inactive | – | inactive | inactive | inactive | inactive | – | inactive | inactive | – | inactive | – |
| CCCCO | inactive | inactive | inactive | inactive | inactive | inactive | inactive | inactive | inactive | inactive | inactive | – | inactive | inactive | – | inactive | inactive | – | – | inactive |
